Screening results as filed in PubChem.
Only some compounds are listed: those with a hit (about 3.1% of all), similar ones and a draw of the others.
Mcl1-Bid inh: Mcl-1/Bid binding inhibitors, primary screen, biochemical, TR-FRET, 1536-well; Induced myeloid leukemia cell differentiation protein Mcl-1 (Homo sapiens), Q07820; TR-FRET Mcl-1/Bid-Dy647 peptide binding; inhibition, % at 21.7 µM; actives 0.97% (n = 220,000);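 active means compounds that cut the binding signal by more than half at the single screening dose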;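 further: His-tagged Mcl-1 with europium anti-His antibody binding Bid BH3 peptide; 0% = Mcl-1 plus peptide wells and 100% = peptide-only wells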
Bim-Mcl-1: inhibitors of Bim peptide binding to Mcl-1, primary screen, biochemical, bead-based flow cytometry, multiplex; inhibition, % at 10 µM; AID 1009, 2008; Bim peptide-Mcl-1 binding; Induced myeloid leukemia cell differentiation protein Mcl-1 (Homo sapiens), Q07820; actives 0.1% (n = 190,000); in the data active means inhibition above about 40%;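 further: 0% = no compound tracer wells and 100% = peptide blocker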
14-3-3 Bad inh: inhibitors of 14-3-3 zeta/Bad binding, primary screen, biochemical, TR-FRET, bovine 14-3-3 zeta; 14-3-3 protein zeta/delta (Bos taurus), P63103; actives 0.71% (n = 220,000); TR-FRET 14-3-3zeta/Dy647-pBad peptide displacement, 1 h; inhibition, % at 21.7 µM; AID 781, 2007;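 active means inhibition above about 70%, limit read from the data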;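 further: 0% = full 14-3-3 plus peptide FRET controls and 100% = background without 14-3-3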
Target sequence (P63103 whole entry, looked up): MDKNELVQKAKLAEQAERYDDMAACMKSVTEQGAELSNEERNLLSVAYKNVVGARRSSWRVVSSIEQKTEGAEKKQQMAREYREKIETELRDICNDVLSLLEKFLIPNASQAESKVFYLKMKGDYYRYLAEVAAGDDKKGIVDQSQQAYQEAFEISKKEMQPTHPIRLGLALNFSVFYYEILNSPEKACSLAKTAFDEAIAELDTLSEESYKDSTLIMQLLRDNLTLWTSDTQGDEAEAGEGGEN
Mcl1 Noxa PPI: Mcl-1/Noxa binding inhibitors, primary screen, biochemical, TR-FRET, 1536-well; Induced myeloid leukemia cell differentiation protein Mcl-1 (Homo sapiens), Q07820; TR-FRET Mcl-1/Noxa peptide binding, 2 h; inhibition, % at 21.7 µM; actives 1.5% (n = 220,000);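 active means compounds that cut the protein-peptide binding signal by more than 50% relative to plate controls in a single-dose test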;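 further: His-tagged Mcl-1 with rhodamine Noxa BH3 peptide and terbium anti-His antibody; 0% = Mcl-1 plus Noxa peptide wells and 100% = peptide-only wells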
NCF1 inh: p47phox/p22phox peptide binding inhibitors, primary screen, biochemical, uHTS, NADPH oxidase regulatory subunit. Neutrophil cytosol factor 1 (Homo sapiens), P14598. fluorescence polarization, 2 h. inhibition, % at 24.7 µM. actives 0.53% (n = 220,000). AID 1274, 2008;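 active means inhibition above about 30%, limit read from the data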;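 further: 0% = p47phox with labelled peptide and 100% = labelled peptide alone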
Starred values were filed as active, the others as inactive; nt = no result shown; + = active, no number; [ ] = remark or other dose.

SMILES	Mcl1-Bid inh	Bim-Mcl-1	14-3-3 Bad inh	Mcl1 Noxa PPI	NCF1 inh
CCCOc1ccc(C2C(C(=O)/C=C/c3ccco3)=C(O)C(=O)N2CCN2CCOCC2)cc1OC (stereo not drawn)	-29	1	-1	7	-24
CS(=O)(=O)C1=NSC2=NC(=O)/C(=C\c3ccc(-c4ccccc4)o3)C(=N)N21	-13	0	-14	14	-30
CCCN1CCC(NC(=O)Nc2ccc(Br)cc2)CC1	-9	-4	5	43	-1
CCOC(=O)c1cc(-c2ccco2)nc2c1c(C)nn2CCC#N	8	-5	5	35	-17
CCOc1cc(/C=N/N=C(N)N)ccc1OCc1ccc(Cl)cc1	-17	5	61	15	77*
CCCCCc1cc(=O)oc2c(C(CCN3CCCCC3)c3ccc4c(c3)OCO4)c(OC)cc(OC)c12 (stereo not drawn)	-33	nt	6	7	-5
O=[N+]([O-])c1ccc(NC(=S)NCCc2ccc(F)cc2)cc1	6	-16	-12	52*	-22
O=C(CN1C(=O)S/C(=C\C=C\c2ccccc2)C1=O)Nc1ccccc1C(=O)O	25	nt	4	14	-29
CN(C)c1ccnc(-n2cccc2/C=N/OCc2cccc(F)c2)c1C#N	-18	1	80*	-18	-5
Cc1ccccc1NCC(=O)N=Nc1c(O)[nH]c2ccc([N+](=O)[O-])cc12	-30	nt	-16	53*	4
CCOC(=O)C1=NOC(COc2ccccc2C=O)C1 (stereo not drawn)	-15	-4	-9	-19	-9
COc1ccccc1-c1nc(C#N)c(N2CCN(c3ccccc3)CC2)o1	-26	0	-6	6	1
Cc1cc(C)n2nc(/C(C#N)=C/c3ccccn3)c(C#N)c2n1	-16	0	-8	19	-1
O=c1[nH]c(CSc2ccccn2)nc2c1oc1ccccc12	-19	0	-11	13	-4
COc1ccc(/C=c2\s/c(=C\C(=O)C(C)(C)C)[nH]c2=O)cc1O	-58	nt	3	58*	-18
COc1cc2ccccc2cc1C(=O)NCC(c1cccs1)N(C)C (stereo not drawn)	-16	0	-14	3	-4
COc1ccc(-c2nc(=S)c3c([nH]2)Oc2ccc(C)cc2C3)cc1O	-28	-4	13	66*	-15
CC(=O)c1c(C)[nH]c(C(=O)NC(C)c2ccccc2)c1C (stereo not drawn)	-24	-2	0	10	-11
O=C(N1CCOCC1)C12CC3CC(C1)CC(c1ccccc1)(C3)C2	-20	-3	12	-5	-14
CCCCC1=CC2=CC(=O)C(C)(OC(=O)c3cnc4ccccc4n3)C(=O)C2=CO1 (stereo not drawn)	-17	nt	0	62*	4
COc1ccc(CNC(=O)c2noc(C)c2[N+](=O)[O-])cc1	-15	-2	-3	14	33*
CN1CCN(c2ccc(S(=O)(=O)N3CCCCC3)cc2NC(=O)c2ccc(C#N)cc2)CC1	-39	-31	5	9	-8
COc1cc(S(=O)(=O)Nc2cccc(C)c2)ccc1NC(=O)c1ccncc1	95*	-4	-1	12	-7
CCC(=O)OC1(C#CCOc2ccc(OC)cc2)CCN(C)CC1	53*	4	33	10	-3
Cc1ccc(C)c(OCC(=O)N/N=C\c2cccn2C)c1	-17	0	-15	44	4
SMILES	Mcl1-Bid inh	Bim-Mcl-1	14-3-3 Bad inh	Mcl1 Noxa PPI	NCF1 inh
CCN(CC)C(=O)CSc1nc2ccc(NC(=O)CSc3nnc(N)s3)cc2s1	-55	-3	-19	44	-16
Cc1cc(Br)cc2cn[nH]c12	-9	-1	-8	0	1
CN(C)S(=O)(=O)c1cccc(-c2nn(-c3ccccc3)cc2/C=C(\C#N)c2nc3ccccc3[nH]2)c1	5	-3	-5	4	-100
CN(C)S(=O)(=O)c1cccc(NC(=O)c2cc3ccccc3o2)c1	-21	0	75*[fluorescence artefact?]	11	-15
C1=CC2CC1CC2CN1CCN(Cc2ccccc2)CC1 (stereo not drawn)	61*	5	46	-6	-2
CN(C)c1nc(Nc2ccccc2)nc(Oc2ccc(=O)[nH]n2)n1	-15	-1	11	-16	-2
C/C=C(\C)CN1CCN(c2ccccc2)CC1	45	-2	74*	45	1
Oc1c(Cl)cc(Cl)cc1Sc1cc(Cl)cc(Cl)c1O	99*	1	79*	117*	-19
